Sampled rows, rich in hits. Any-hit rate of the full collection: about 11%.
PNC inhibitor = inhibitors of perinucleolar compartment assembly. activity change (PNC), negative = inhibition, % at 10 µM. PC3M PTB-GFP, PNC prevalence imaging, 16 h; stronger effect = lower value. hit rate 3.1% among 140,000;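 active means readout at or below -70, meaning at least 70% loss of cells showing the perinucleolar compartment, a nuclear body marking cancer cells; inconclusive means readout between -30 and a set limit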;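 further: plate controls were DMSO wells for no effect and camptothecin positive control wells for full effect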
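Compounds are pinned in duplicate onto adhered PC3M cells stably expressing GFP-tagged PTB and incubated 16 h at 37 C. Cells are then fixed, nuclei stained with Hoechst, and PNC-positive cells counted.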
ALDH1A1 block = inhibitors of human aldehyde dehydrogenase 1A1 | AID 1030 | Purified ALDH1A1, NADH fluorescence, propionaldehyde substrate | hit rate 7.3% among 220,000 | Potency, µM (doses to about 75.3 µM), for the others: at the highest dose activity, negative = inhibition, hits mostly inhibitors;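 further: potency means the concentration at half of the fitted maximal effect; plate controls were no enzyme wells and a reference inhibitor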
ALOX12 inhib = blocks human 12-lipoxygenase activity. hit rate 0.12% among 150,000. Potency, µM (top dose mostly 57.1 µM), without a hit: at the highest dose activity change, negative = inhibition, hits mostly inhibitors. purified 12-hLO, xylenol orange hydroperoxide absorbance. P18054; active means well fitted curve in the direction sought with a large enough effect; inconclusive means small, poorly fitted or top-dose-only effect, or another doubt; inactive means no such curve, though single readings can be large; an effect the other way counts as inactive or inconclusive; further: potency means the concentration at half of the fitted maximal effect; nearly all actives have a fitted effect of over 55% in size
Target sequence (P18054 whole entry, looked up): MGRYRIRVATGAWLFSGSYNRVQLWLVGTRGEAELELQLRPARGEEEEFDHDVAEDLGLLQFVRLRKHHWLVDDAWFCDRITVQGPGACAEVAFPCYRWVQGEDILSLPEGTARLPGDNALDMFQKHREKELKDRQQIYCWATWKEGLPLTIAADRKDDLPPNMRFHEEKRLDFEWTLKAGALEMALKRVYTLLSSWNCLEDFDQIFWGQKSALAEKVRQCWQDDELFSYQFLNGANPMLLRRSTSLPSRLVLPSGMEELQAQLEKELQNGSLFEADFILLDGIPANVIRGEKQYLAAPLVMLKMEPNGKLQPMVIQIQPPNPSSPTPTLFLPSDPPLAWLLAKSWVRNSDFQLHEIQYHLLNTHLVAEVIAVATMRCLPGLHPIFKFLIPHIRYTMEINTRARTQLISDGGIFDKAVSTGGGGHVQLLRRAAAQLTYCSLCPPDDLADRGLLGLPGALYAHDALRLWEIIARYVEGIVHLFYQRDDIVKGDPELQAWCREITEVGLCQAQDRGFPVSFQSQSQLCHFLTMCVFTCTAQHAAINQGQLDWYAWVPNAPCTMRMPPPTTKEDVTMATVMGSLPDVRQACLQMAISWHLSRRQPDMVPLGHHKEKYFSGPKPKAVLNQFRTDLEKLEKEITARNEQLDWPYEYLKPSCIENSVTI
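150 nM 12hLO, 25 mM Hepes pH 7.0 + 0.01% Triton X-100; cpd preinc 15 min RT; 40 uM arachidonic acid, 30 min RT; Fe-XO 30 min; A573/A405 ratio as read-out.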
IMPase cell inh = IMPase inhibition in cells | AID 901 | CHO-M1 cells, IP1 accumulation, HTRF TR-FRET ratio | 120,000 tested, under 10 active | inhibition (IP1 accumulation), % at 46.1 µM | P97697; active means well fitted curve in the direction sought with a large enough effect in the signal ratio, not every such curve was filed as active; inconclusive means small, poorly fitted or top-dose-only effect, or a change in a side signal; inactive means no such curve, though single readings can be large or run the other way; the % refers to the signal ratio;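 further: cells stimulated with carbachol in lithium chloride buffer; plate controls were DMSO basal wells for no effect and reference inhibitor wells for full effect; higher means more IMPase inhibition seen as more IP1 and lower FRET ratio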
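CHO-M1, 2000 cells/well, cultured 16–30 h; cpd up to 46 uM; carbachol (50 uM solution, stimulation buffer w/ 50 mM LiCl, pH 7.4), 30 min 37C; IP-One TR-FRET, 10 min RT; Ex 320/Em 665, 620; Hill-fit AC50.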
IMPase Li cell = IMPase inhibition in cells with lithium potentiation; CHO-M1 cells, IP1 TR-FRET (IP-One), carbachol + lithium; Potency, µM (highest dose often 59.4 µM), inactives show at the top dose activity, negative = IMPase inhibition, actives largely listed as inhibitors; hit rate 0.35% among 210,000; active means well fitted curve in the direction sought with a large enough effect; inconclusive means small, poorly fitted or top-dose-only effect, or another doubt; inactive means no such curve, though single readings can be large; an effect the other way counts as inactive or inconclusive;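 further: IP1 builds up when IMPase is blocked and the TR-FRET signal falls; potency means the concentration at half of the fitted maximal effect; plate controls were basal vehicle for no effect and high inhibitor control for full effect; nearly all actives have a fitted effect of over 50% in size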
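Readout is a homogeneous TR-FRET IP1 immunoassay (Ex 320, Em 665 and 620), where raised cytosolic IP1 lowers signal. Cells were CHO-M1 treated 30 min at 37C with test compounds plus a little lithium; AC50 values came from Hill-equation fitting.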
HPGD inh = blocks human HPGD enzyme activity | P15428 | purified HPGD, NADH fluorescence kinetic, PGE2 substrate | Potency, µM, for the others: at the top dose activity change, negative = inhibition, actives largely listed as inhibitors | hit rate 4.3% among 150,000 | AID 894; further: potency means the concentration at half of the fitted maximal effect
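NADH formation kinetics: reaction with 30 uM PGE2 and 1 mM NAD+ (final), 20 nM enzyme, Tris-HCl pH 8 with Tween 20, after 15 min compound preincubation at room temperature. Fluorescence change, last versus first of five reads.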
* marks the source's active call; other numbers are inactive results; ? = inconclusive; . = no result given; [ ] = remark or other dose. Unless noted, the call rests on the fitted dose curve; in most records, active means well fitted inhibition curve with a large enough effect (not every such curve was filed as active); inconclusive means small, poorly fitted or top-dose-only effect, or another doubt; inactive means no such curve, though single readings can be large or run the other way. Unless noted, on the % scale 0 is the no-effect control and ±100 the full control effect.

SMILES	PNC inhibitor	ALDH1A1 block	ALOX12 inhib	IMPase cell inh	IMPase Li cell	HPGD inh
c1ccc(C(c2ccccc2)N2CC3(CCNCC3)C2)cc1	.	-3.6%	3.2%	.	37.0%	-0.3%
Cn1c(/C(C#N)=C/c2ccccc2Br)nc2ccccc21	.	.	.	3.4	.	.
CN1CC(O)C2=CC(=O)C(=O)C=C21 (centres undefined)	.	-12.9%	.	.	6.8%	.
Nc1cc(N)nc(SCC(=O)N2CCCCC2)n1	35.2	-4.5%	3.7%	-10.0	-0.5%[38.3 µM]	28.2µM*
Cc1ccc(/C([O-])=C(/C(=S)NCc2ccccc2)[n+]2cccc(CO)c2)cc1[N+](=O)[O-]	.	8.91µM*	.	.	-2.9%	.
O=C(NCCc1csc(-c2cccnc2)n1)c1ccc(Br)o1	0.8	22.4µM*	2.1%	7.0	13.1%[38.3 µM]	?
CCOc1ccc(C2Nc3ccccc3-c3nnc(SCc4ccccc4)nc3O2)cc1OC (centres undefined)	.	.	.	0.8	.	.
Cc1nc(-c2ccc3c(c2)OCCCO3)cs1	.	25.1µM*	.	.	.	.
Cc1nnc(SCC(=O)NC(C)(C)C)n1NCc1c(F)cccc1Cl	.	-7.3%	.	.	8.9%	.
O=C1N=c2ccccc2=C1c1c(O)n(-c2cccc(F)c2)[nH]c1=O	41.1	25.1µM*	1.2%	.	2.3%	5.62µM*
CC(=O)NC(Cc1cccc(F)c1)C(=O)NC1CCN(C(=O)c2ccc(C)cc2)CC1 (centres undefined)	.	14.1µM*	.	.	5.6%	.
CC(=O)c1c(C)[nH]c(C(=O)NCCc2ccccc2)c1C	-27.6	2.2%	-6.1%	3.0	-3.7%[38.3 µM]	-13.4%
COc1ccc(C(=O)N2CCC3(CC2)CN(C(=O)Nc2cccc(C#N)c2)C3)cc1	.	-15.3%	-4.3%	.	-0.4%	-11.9%
NS(=O)(=O)c1ccc(NS(=O)(=O)c2ccc(NC(=S)Nc3ccccc3)cc2)cc1	-5.7	?	-2.8%	-6.1	4.8%	-11.7%
O=S(=O)(Nc1ccc2oc3c(c2c1)CCCC3)c1cc(Cl)ccc1Cl	.	.	.	-3.5	.	.
Oc1ccc(N2CCN(C(c3cccs3)c3nnnn3CCc3ccccc3)CC2)cc1 (centres undefined)	-29.2	25.1µM*	-3.9%	9.0	-1.3%	-3.9%
CCn1c(-c2ccccc2)c(C(=O)CCl)c2ccccc21	.	6.31µM*	.	.	11.1%	.
CC/C=C1/OC(=O)c2ccccc21	.	?	0.8%	.	-14.0%	-7.4%
CC(C)CCN1CCN(CC(c2ccccc2)c2ccccc2)CC1CCO (centres undefined)	.	-6.7%	.	.	38.7%	.
O=C(Nc1cccc(F)c1)N1CC[C@@]2(CCCNC2)C1	.	25.1µM*	-4.1%	.	15.4%	-9.7%
O=C(/C=C/c1c(Cl)cccc1Cl)N1CCN(c2ncccn2)CC1	-26.4	?	-11.5%	6.0	30.9%[38.3 µM]	?
CCOC(=O)CSC1=NC(=O)/C(=C\c2ccc(OC(C)=O)cc2)S1	4.4	-7.4%	-4.8%	-8.3	6.8%[38.3 µM]	25.1µM*
COc1ccccc1Oc1nc2c(c(=O)n(Cc3ccccc3F)c(=O)n2C)n1C	-29.7	8.91µM*	-18.6%	-3.9	1.3%[38.3 µM]	14.1µM*
COc1cc(CN2CCCC(CO)(Cc3ccccc3C)C2)cc2c1OCO2 (centres undefined)	.	2.7%	.	.	17.4%	.
CN(C)c1nc2c(c(=O)[nH]c(=O)n2C)n1Cc1ccccc1Br	68.4	7.7%	3.4%	-3.5	4.7%[38.3 µM]	17.8µM*
SMILES	PNC inhibitor	ALDH1A1 block	ALOX12 inhib	IMPase cell inh	IMPase Li cell	HPGD inh
CCOc1ccc(N2C(=O)CC(N3CCN(C(=O)CN4CCCC4)CC3)C2=O)cc1 (centres undefined)	-113.7*	15.8µM*	0.6%	3.9	-4.2%[38.3 µM]	-7.1%
C=CCn1c(O)c(N=NC(=O)CNC(=O)c2cccs2)c2ccccc21	-27.4	-1.7%	4.8%	.	4.7%	-0.3%
Cc1ccc(SCC(=O)NCC2CCCO2)cc1 (centres undefined)	.	5.2%	.	.	1.2%	.
CCCCCC(C)N (centres undefined)	.	-9.9%	-2.9%	.	-0.5%	-12.2%
COc1cccc(C(=O)Nc2ccc3c(c2)C(=O)N(CCC(=O)O)C3=O)c1	?	13.3%	6.3%	8.7	5.8%[38.3 µM]	-14.5%
COc1ccc2[nH]cc(CCNc3ccnc(-c4ccccc4C)n3)c2c1	.	?	.	.	15.1%	.
Cc1nc2cnc(N(C)C)nc2n(C2CC2)c1=O	.	?	.	.	-1.6%	.
Cc1cccc(Oc2ccccc2NC(=O)c2cnccn2)c1	20.8	11.2µM*	9.0%	-1.2	24.6%[38.3 µM]	-17.4%
CCC(C(=O)C(C)C(O)C(C)CCc1ccc(C)c(O)c1C(=O)O)C1OC(CC)(C2CC[C@@](O)(CC)C(C)O2)CC1C (some centres undefined)	.	-0.6%	0.3%	.	-4.9%	-6.2%
CC(C)(C)Cn1c(=O)[nH]c(=O)c2cc([N+](=O)[O-])cnc21	-113.8*	-0.8%	-3.4%	.	-1.2%	-17.9%
CC(C)=CCc1c(O)cc2oc(C)cc(=O)c2c1O	.	-2.5%	0.2%	.	5.7%	4.47µM*
O=C(CN1CCN(Cc2ccc3c(c2)OCO3)CC1)N1CCc2[nH]c3ccc(F)cc3c2C1	?	?	-2.5%	-1.2	-2.4%	3.0%
Cc1ccc(Nc2nnc(SCC(=O)NCCN3C(=O)CSC3=O)s2)cc1C	?	17.8µM*	-3.8%	0.1	.	.
